Reference: PubChem BioAssay AID1159580 (chemical genetic matrix, 2015)
Where “and” joins values, the source holds several entries; their conditions need not be identical. Identical values can stand only once. Among all 5,500 compounds or so, about 2,000 (36%) were called active. Inconclusive results (about 18%) are left out. Rule as the data show it: active = normalized growth mostly below about 0.91 (no sharp cut-off); inconclusive = no clear call, values can overlap the other calls; inactive = mostly above about 0.92. The list shows a part of the results.

Assay: chemical genetic growth profiling, strain panel (AID 1159580);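 also: tested at 20 µM; growth read once vehicle control cultures reached saturation at 30 °C; 1 = growth at the plate median or of vehicle wells; lower values mean less growth of the strain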
Settings: S. cerevisiae deletion strains, growth OD

Measured: normalized growth

CC(=O)Oc1cc(-c2coc3cc(OC(C)=O)c(OC(C)=O)c(OC(C)=O)c3c2=O)cc(OC(C)=O)c1OC(C)=O
active: locus YAL013W, strain DEP1, stronger effect = lower value 0.67 | locus YAL021C, strain ccr4, stronger effect = lower value 0.81 | locus YAL026C, strain drs2, stronger effect = lower value 0.836 | locus YBL061C, strain skt5, stronger effect = lower value 0.919 | locus YBR023C, strain chs3, stronger effect = lower value 0.841 | locus YBR229C, strain ROT2, stronger effect = lower value 0.89 | locus YBR231C, strain swc5, stronger effect = lower value 0.772 | locus YCL029C, strain bik1, stronger effect = lower value 0.674 | locus YDL035C, strain GPR1, stronger effect = lower value 0.83 | locus YDL074C, strain BRE1, stronger effect = lower value 0.643 | locus YDL101C, strain DUN1, stronger effect = lower value 0.438 | locus YDL192W, strain arf1, stronger effect = lower value 0.899 | locus YDR069C, strain doa4, stronger effect = lower value 0.752 | locus YDR101C, strain arx1, stronger effect = lower value 0.827 | locus YDR137W, strain rgp1, stronger effect = lower value 0.795 | locus YDR162C, strain NBP2, stronger effect = lower value 0.717 | locus YDR297W, strain sur2, stronger effect = lower value 0.914 | locus YDR334W, strain swr1, stronger effect = lower value 0.834 | locus YDR335W, strain msn5, stronger effect = lower value 0.851 | locus YDR502C, strain sam2, stronger effect = lower value 0.898 | locus YEL003W, strain gim4, stronger effect = lower value 0.877 | locus YEL037C, strain rad23, stronger effect = lower value 0.88 | locus YER015W, strain faa2, stronger effect = lower value 0.894 | locus YER111C, strain swi4, stronger effect = lower value 0.469 | locus YER155C, strain BEM2, stronger effect = lower value 0.913 | locus YFR010W, strain ubp6, stronger effect = lower value 0.881 | locus YGL086W, strain mad1, stronger effect = lower value 0.887 | locus YGL173C, strain kem1, stronger effect = lower value 0.85 | locus YGL248W, strain PDE1, stronger effect = lower value 0.845 | locus YGL253W, strain hxk2, stronger effect = lower value 0.862 | locus YGR135W, strain pre9, stronger effect = lower value 0.871 | locus YGR229C, strain SMI1, stronger effect = lower value 0.302 | locus YHR027C, strain rpn1, stronger effect = lower value 0.885 | locus YHR079C, strain IRE1 (second series), stronger effect = lower value 0.794 | locus YHR129C, strain ARP1, stronger effect = lower value 0.844 | locus YHR142W, strain chs7, stronger effect = lower value 0.82 | locus YHR200W, strain rpn10, stronger effect = lower value 0.914 | locus YIL066C, strain RNR3, stronger effect = lower value 0.834 | locus YIL073C, strain SPO22, stronger effect = lower value 0.602 | locus YJL164C, strain tpk1, stronger effect = lower value 0.893 | locus YJL187C, strain SWE1 (second series), stronger effect = lower value 0.273
inactive: locus YAL030W, strain snc1, stronger effect = lower value 0.969 | locus YBR009C, strain hhf1, stronger effect = lower value 0.934 | locus YBR021W, strain FUR4, stronger effect = lower value 0.854 | locus YBR171W, strain sec66, stronger effect = lower value 0.936 | locus YBR279W, strain paf1, stronger effect = lower value 0.937 | locus YCL011C, strain gbp2, stronger effect = lower value 0.93 | locus YCL016C, strain dcc1, stronger effect = lower value 0.948 | locus YCL069W, strain vba3, stronger effect = lower value 0.96 | locus YCR088W, strain abp1, stronger effect = lower value 0.977 | locus YDL005C, strain med2, stronger effect = lower value 0.985 | locus YDL040C, strain nat1, stronger effect = lower value 0.987 | locus YDL185W, strain tfp1, stronger effect = lower value 0.978 | locus YDR001C, strain nth1, stronger effect = lower value 0.977 | locus YDR159W, strain sac3, stronger effect = lower value 0.863 | locus YDR195W, strain ref2 0.947 | locus YDR318W, strain mcm21, stronger effect = lower value 0.967 | locus YDR388W, stronger effect = lower value 0.978 | locus YDR392W, strain spt3, stronger effect = lower value 0.938 | locus YEL061C, strain CIN8 (second series), stronger effect = lower value 0.946 | locus YER016W, strain bim1, stronger effect = lower value 0.972 | locus YER110C, stronger effect = lower value 1.05 | locus YER155C, strain BEM2 (second series), stronger effect = lower value 0.906 | locus YER167W, strain BCK2, stronger effect = lower value 0.949 | locus YGL078C, strain dbp3, stronger effect = lower value 1.01 | locus YGL167C, strain pmr1, stronger effect = lower value 0.956 | locus YGL227W, strain vid30, stronger effect = lower value 0.996 | locus YGL240W, strain doc1, stronger effect = lower value 0.975 | locus YGR252W, strain gcn5, stronger effect = lower value 0.873 | locus YHR013C, strain ard1, stronger effect = lower value 0.877 | locus YHR030C, strain SLT2, stronger effect = lower value 1.05 | locus YHR079C, strain IRE1, stronger effect = lower value 1.07 | locus YHR094C, strain hxt1, stronger effect = lower value 1.03 | locus YIL125W, strain kgd1, stronger effect = lower value 1.03 | locus YIR030C, strain dcg1, stronger effect = lower value 0.974 | locus YJL092W, strain hpr5, stronger effect = lower value 0.964 | locus YJL095W, strain BCK1 (second series), stronger effect = lower value 0.945 | locus YJL115W, strain asf1, stronger effect = lower value 0.978 | locus YJL129C, strain trk1, stronger effect = lower value 0.942 | locus YJL134W, strain LCB3, stronger effect = lower value 0.936 | locus YJL154C, strain vps35, stronger effect = lower value 0.978 | locus YJL166W, strain qcr8, stronger effect = lower value 0.906 | locus YJL168C, strain set2, stronger effect = lower value 1.01 | locus YJL187C, strain SWE1, stronger effect = lower value 0.945 | locus YJR066W, strain TOR1, stronger effect = lower value 0.971
0.179 (active) and 1.03 (inactive): locus YJL095W, strain BCK1, stronger effect = lower value
